Assay results published in PubChem BioAssay (NCATS).
“And” between values parts separate entries of the source, which are not always exact repeats. Identical values can stand only once. Records with an inconclusive call do not appear. Entries that show only a call come without a potency. Where a structure was tested more than once in an assay, its records may differ in their call. The source made the active and inactive calls. Unless noted, the call rests on the fitted dose curve; in most records, active means well fitted curve in the direction sought with a large enough effect; inconclusive means small, poorly fitted or top-dose-only effect, or another doubt; inactive means no such curve, though single readings can be large; an effect the other way counts as inactive or inconclusive.

Tests used:
[1] = molecular target: Luciferin 4-monooxygenase (Photinus pyralis) (UniProt P08659); assay: Biochemical firefly luciferase enzyme assay for NPC (AID 624030);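 further: purified P. pyralis luciferase at 10 nM with luciferin and ATP substrate; series mostly up to about 59 µM; nearly all actives have a fitted effect of over 70% in size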
Procedure, shortened: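 Direct inhibition of firefly luciferase enzyme (10 nM final, 50 mM Tris Acetate) assessed by luminescence within 5 minutes. Percent activity scaled between DMSO and PTC124 positive control, with concentration-effect curves classified by fit quality and response.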

[2] = S16 Schwann cell viability assay (CellTiter-Glo assay) (AID 624031);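 further: native untransfected S16 rat Schwann cells; cellular ATP luminescence as a viability measure; series mostly up to about 58 µM; nearly all actives have a fitted effect of over 70% in size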
Procedure, shortened: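 Rat S16 Schwann cells without reporter constructs received compound or DMSO for 24 h at 37 °C under 5% CO2. Cellular ATP was then quantified by CellTiter-Glo luminescence, with vehicle wells defined as 0% activity and cell-free wells as reference.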

[3] = S16 Schwann cell PMP22 intronic element beta-lactamase assay (AID 624044; calls by dose curve; further: nearly all actives have a fitted effect of over 15% in size)
Procedure, shortened: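 Rat S16 Schwann cells with beta-Lac driven by a PMP22 intronic element, compound-treated 24 h at 37 °C. LiveBLAzer FRET B/G read: 460 nm normalized to potassium clavulanate vs DMSO; 535 nm FRET as viability; concentration-effect curves classified.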

[4] = S16 Schwann cell PMP22 intronic element firefly luciferase assay (AID 624032); further: nearly all actives have a fitted effect of over 30% in size; further: potency means the concentration at half of the fitted maximal effect
Procedure, shortened: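 Luciferase reporter of PMP22 intronic-element expression in stably transfected S16 rat Schwann cells, read by ONE-Glo luminescence after 24 h compound exposure at 37 C. Activity scaled between DMSO (0%) and positive-control PTC124; concentration-effect curves quality-classified.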

[5] = qHTS assay for small molecule activators of the p53 signaling pathway (AID 651743; active means well fitted activation curve with a large enough effect in the signal ratio, not every such curve was filed as active; the % refers to the signal ratio; further: series mostly up to about 92 µM); conditions: HCT-116 p53RE-bla, beta-lactamase FRET ratio, 16 h; activation: stronger effect = higher value
Procedure, shortened: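 Screen for p53 pathway agonists uses stably transfected p53RE-bla HCT-116 cells, 4,000 per well, treated 16 h at 37 C with compounds in DMSO.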

[6] = qHTS assay for small molecule activators of the nuclear factor-kappa B (NF-kB) signaling pathway (AID 651749; active means well fitted activation curve with a large enough effect in the signal ratio; the % refers to the signal ratio; further: series mostly up to about 77 µM); conditions: NF-kB-bla ME-180 cells, beta-lactamase FRET ratio, 16 h; stronger effect = higher value
Procedure, shortened: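 Stably transfected ME-180 line; NF-kB response element upstream of beta-lactamase. Treatment: compound or DMSO, 16 hr. Detection: fluorescent FRET substrate.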

[7] = qHTS assay for small molecule disruptors of the mitochondrial membrane potential - 1 hr assay (AID 651754; calls by dose curve; further: nearly all actives have a fitted effect of over 35% in size; further: potency means the concentration at half of the fitted maximal effect)
Procedure, shortened: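 Steps: seed HepG2 cells and let attach overnight; pin-transfer compound or vehicle; incubate 1 hr at 37C; add Mito-MPS dye for 30 min; read two-channel fluorescence for monomer and aggregate forms.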

[8] = qHTS assay for small molecule disruptors of the mitochondrial membrane potential - 5 hr assay (AID 651755; calls by dose curve; further: nearly all actives have a fitted effect of over 40% in size; further: potency means the concentration at half of the fitted maximal effect)
Procedure, shortened: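 HepG2, 2,000 cells/well, overnight attach; cpd or DMSO 5 hr, 37C/5% CO2; Mito-MPS 30 min 37C; fluor 490/535 + 540/590 nm.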

[9] = molecular target: Tumor necrosis factor (Homo sapiens) (UniProt P01375); assay: qHTS assay to identify small molecules that stimulate Tumor Necrosis Factor-alpha (TNF-alpha) secretion (AID 651757; active means well fitted curve in the direction sought with a large enough effect in the signal ratio; the % refers to the signal ratio)
Procedure, shortened: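 Secreted TNF-alpha from compound-treated THP-1 cells (17 hrs, 37 C) was quantified with a homogeneous time-resolved fluorescence antibody assay.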

[10] = qHTS assay for environmental chemicals that activate the Aryl hydrocarbon Receptor (AhR) signaling pathway (AID 651777); conditions: 1A2-DRE human hepatoma cells, luciferase, 24 h; activation: stronger effect = higher value; further: nearly all actives have a fitted effect of over 15% in size
Procedure, shortened: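 Measured luciferase activity, read 30 min after One-Glo addition at room temperature, from human hepatoma cells bearing a dioxin response element–CYP1A2 promoter reporter and exposed to compound for 24 hr at 37 C.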

[11] = molecular target: Peroxisome proliferator-activated receptor alpha (Homo sapiens) (UniProt Q07869); assay: qHTS assay for small molecule agonists of the peroxisome proliferator-activated receptor alpha (PPARalpha) signaling pathway (AID 651778); conditions: PathHunter PPARalpha complementation, chemiluminescence, 6 h; stronger effect = higher value
Procedure, shortened: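 Chemiluminescence from complemented enzyme reported PPARalpha activation in cells after 6 hr of compound treatment at 37 C. The detection reagent was incubated for 60 min at room temperature, and compounds were scored as agonists.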

[12] = molecular target: Nuclear receptor ROR-gamma (Homo sapiens) (UniProt P51449); assay: qHTS assay for small molecule antagonists of the retinoid-related orphan receptor gamma (ROR-gamma) signaling pathway (AID 651802); further: nearly all actives have a fitted effect of over 60% in size; further: potency means the concentration at half of the fitted maximal effect
Procedure, shortened: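 Antagonism is scored as a fall in luminescence from a RORE-luciferase reporter in CHO cells expressing ROR under a TET-inducible promoter, measured 16hr after doxycycline induction in the presence of compound.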

[13] = qHTS assay for small molecule agonists of the antioxidant response element (ARE) signaling pathway (AID 651741; active means well fitted activation curve with a large enough effect in the signal ratio; the % refers to the signal ratio; further: potency means the concentration at half of the fitted maximal effect)
Procedure, shortened: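 Seeding 2,000 ARE-bla HepG2 cells per well preceded a 5 h incubation at 37 C/5% CO2 and a 16 h compound exposure at 37 C. Beta-lactamase reporter activity was then quantified by fluorescence after 2 h with LiveBLAzer B/G FRET substrate.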

[14] = molecular target: Glutaminase kidney isoform, mitochondrial (Homo sapiens) (UniProt O94925); assay: qHTS for Inhibitors of Glutaminase (GLS): LOPAC Validation (AID 624146); further: nearly all actives have a fitted effect of over 60% in size; further: potency means the concentration at half of the fitted maximal effect
Procedure, shortened: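 hKGA in 45 mM KH2PO4 (pH 8.2), 0.02% Tween-20 with compound, then 1mM L-Glutamine (stock as added) plus glutamate oxidase/HRP/Amplex red coupling mix. Fluorescence read initially and after 30 min at RT; signal change reflects glutamate formation.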

[15] = qHTS of Trypanosoma Brucei Inhibitors: LOPAC Validation (AID 624147)
Procedure, shortened: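 ADP (130 uM final) triggers the TbPYK reaction after compound addition; incubation is 45 min at room temperature. Kinase-Glo Plus is then added and luminescence imaged. Normalized data are fitted to concentration-effect curves.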

[16] = molecular target: Glucagon-like peptide 1 receptor (Homo sapiens) (UniProt P43220); assay: qHTS of GLP-1 Receptor Agonists: LOPAC Validation (AID 624148);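 further: luminescence from a luciferase reporter switched on by cAMP; higher luminescence signal means agonism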
Procedure, shortened: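 Agonism scored as increased luciferase luminescence driven by cAMP in HEK293 clones carrying GLP-1R. Cells settled 12 hours, received compound for 4-6 hr at 37 deg C, 5% CO2, and were read after 12 min detection reagent at RT.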

[17] = qHTS of Nrf2 Activators: LOPAC Validation (AID 624149)
Procedure, shortened: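 ARE reporter activation measured in AREc32 firefly luciferase cells after 24 hr compound exposure; Steady-Glo luminescence.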

[18] = qHTS assay to identify small molecules that stimulate interleukin-8 (IL-8) secretion (AID 651758; active means well fitted activation curve with a large enough effect in the signal ratio; the % refers to the signal ratio; further: potency means the concentration at half of the fitted maximal effect)
Procedure, shortened: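 Secreted IL-8 measured by TR-FRET sandwich (cryptate and XL665 antibodies) from THP-1 cells exposed to compound overnight (16 hrs, 37 C).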

[19] = HTS Assay for Allosteric Antagonists of the Human D2 Dopamine Receptor: Hit Validation in HTRF (AID 624455); further: potency means the concentration at half of the fitted maximal effect;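 further: stable D1 dopamine receptor cell line scored for blocking the D1 response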
Procedure, shortened: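 Signal from an HTRF read-out in D1-expressing stable cells gave hit activity as inhibition of the D1 response.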

Sequence of Peroxisome proliferator-activated receptor alpha (Homo sapiens) (Q07869 whole entry, looked up): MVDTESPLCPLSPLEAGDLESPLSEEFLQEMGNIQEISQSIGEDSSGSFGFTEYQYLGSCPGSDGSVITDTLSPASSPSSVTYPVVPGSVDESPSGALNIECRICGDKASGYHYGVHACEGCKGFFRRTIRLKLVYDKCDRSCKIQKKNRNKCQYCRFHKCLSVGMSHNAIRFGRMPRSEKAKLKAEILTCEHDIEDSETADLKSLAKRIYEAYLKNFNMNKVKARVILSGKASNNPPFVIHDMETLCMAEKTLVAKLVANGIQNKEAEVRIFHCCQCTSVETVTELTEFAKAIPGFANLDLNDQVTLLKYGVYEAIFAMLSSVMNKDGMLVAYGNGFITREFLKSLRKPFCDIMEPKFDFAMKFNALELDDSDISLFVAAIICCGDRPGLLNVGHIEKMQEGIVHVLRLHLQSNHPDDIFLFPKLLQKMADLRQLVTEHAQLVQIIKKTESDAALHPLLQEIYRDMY
Sequence of Tumor necrosis factor (Homo sapiens) (P01375 whole entry, looked up): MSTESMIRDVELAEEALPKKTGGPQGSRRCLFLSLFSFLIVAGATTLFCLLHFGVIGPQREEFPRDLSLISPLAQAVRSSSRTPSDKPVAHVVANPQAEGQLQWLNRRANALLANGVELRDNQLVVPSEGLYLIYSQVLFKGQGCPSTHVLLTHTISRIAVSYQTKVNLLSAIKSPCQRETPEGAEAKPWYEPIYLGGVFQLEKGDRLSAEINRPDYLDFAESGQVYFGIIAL
Sequence of Luciferin 4-monooxygenase (Photinus pyralis) (P08659 whole entry, looked up): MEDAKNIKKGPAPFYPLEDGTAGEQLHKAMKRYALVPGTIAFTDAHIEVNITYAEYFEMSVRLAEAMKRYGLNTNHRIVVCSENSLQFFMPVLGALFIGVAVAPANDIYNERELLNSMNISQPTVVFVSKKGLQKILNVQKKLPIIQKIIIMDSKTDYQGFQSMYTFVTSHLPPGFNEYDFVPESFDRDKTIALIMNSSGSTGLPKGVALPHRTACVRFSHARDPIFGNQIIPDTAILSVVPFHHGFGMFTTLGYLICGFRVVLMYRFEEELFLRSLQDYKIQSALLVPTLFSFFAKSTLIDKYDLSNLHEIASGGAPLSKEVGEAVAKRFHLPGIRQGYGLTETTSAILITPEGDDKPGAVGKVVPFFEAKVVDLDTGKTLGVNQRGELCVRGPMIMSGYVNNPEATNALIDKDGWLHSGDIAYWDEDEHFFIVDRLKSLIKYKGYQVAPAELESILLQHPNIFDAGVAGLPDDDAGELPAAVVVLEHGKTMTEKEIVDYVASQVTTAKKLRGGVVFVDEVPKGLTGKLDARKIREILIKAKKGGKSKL
Sequence of Glucagon-like peptide 1 receptor (Homo sapiens) (P43220 whole entry, looked up): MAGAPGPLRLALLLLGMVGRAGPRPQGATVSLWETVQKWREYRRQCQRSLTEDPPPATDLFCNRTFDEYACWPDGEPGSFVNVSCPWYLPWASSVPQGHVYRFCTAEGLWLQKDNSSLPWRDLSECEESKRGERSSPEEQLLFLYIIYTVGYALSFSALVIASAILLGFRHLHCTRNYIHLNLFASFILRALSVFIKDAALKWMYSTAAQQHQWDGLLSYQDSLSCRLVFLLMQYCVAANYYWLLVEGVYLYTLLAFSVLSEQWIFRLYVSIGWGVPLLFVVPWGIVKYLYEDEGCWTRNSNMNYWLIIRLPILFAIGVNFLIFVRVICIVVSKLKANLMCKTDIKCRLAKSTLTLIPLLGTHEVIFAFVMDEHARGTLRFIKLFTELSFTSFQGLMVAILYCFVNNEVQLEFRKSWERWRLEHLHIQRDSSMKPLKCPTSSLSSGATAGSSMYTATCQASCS
Sequence of Glutaminase kidney isoform, mitochondrial (Homo sapiens) (O94925 whole entry, looked up, canonical isoform): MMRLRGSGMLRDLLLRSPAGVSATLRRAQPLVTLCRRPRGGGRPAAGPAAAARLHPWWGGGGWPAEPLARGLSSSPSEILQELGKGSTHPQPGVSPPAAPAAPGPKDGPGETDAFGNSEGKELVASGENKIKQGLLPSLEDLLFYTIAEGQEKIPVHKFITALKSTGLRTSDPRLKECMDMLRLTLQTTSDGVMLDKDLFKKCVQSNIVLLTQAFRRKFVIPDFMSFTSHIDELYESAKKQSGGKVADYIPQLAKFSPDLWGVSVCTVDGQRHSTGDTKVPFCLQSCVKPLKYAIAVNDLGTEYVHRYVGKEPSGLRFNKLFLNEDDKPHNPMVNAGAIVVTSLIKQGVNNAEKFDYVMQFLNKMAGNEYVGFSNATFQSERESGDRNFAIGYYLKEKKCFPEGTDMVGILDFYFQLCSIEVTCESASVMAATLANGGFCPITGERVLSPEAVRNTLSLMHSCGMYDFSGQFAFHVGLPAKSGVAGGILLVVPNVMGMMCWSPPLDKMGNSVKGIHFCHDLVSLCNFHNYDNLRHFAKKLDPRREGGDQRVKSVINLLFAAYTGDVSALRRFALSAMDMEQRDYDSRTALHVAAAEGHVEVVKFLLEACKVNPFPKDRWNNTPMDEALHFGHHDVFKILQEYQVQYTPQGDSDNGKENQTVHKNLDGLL
Sequence of Nuclear receptor ROR-gamma (Homo sapiens) (P51449 whole entry, looked up): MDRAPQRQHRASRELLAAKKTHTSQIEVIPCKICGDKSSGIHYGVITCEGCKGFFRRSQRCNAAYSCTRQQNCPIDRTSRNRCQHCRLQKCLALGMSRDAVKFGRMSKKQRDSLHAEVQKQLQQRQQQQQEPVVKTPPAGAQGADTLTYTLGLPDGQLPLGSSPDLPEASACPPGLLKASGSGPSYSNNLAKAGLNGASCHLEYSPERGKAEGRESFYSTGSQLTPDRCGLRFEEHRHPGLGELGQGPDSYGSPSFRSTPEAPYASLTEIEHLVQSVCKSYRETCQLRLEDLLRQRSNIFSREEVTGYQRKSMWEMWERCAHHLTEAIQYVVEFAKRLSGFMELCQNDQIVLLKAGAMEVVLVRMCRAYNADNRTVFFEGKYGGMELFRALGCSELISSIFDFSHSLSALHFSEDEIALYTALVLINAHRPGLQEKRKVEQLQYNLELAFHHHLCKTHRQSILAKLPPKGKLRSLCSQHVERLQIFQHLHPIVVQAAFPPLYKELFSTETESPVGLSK

OC(c1ccccc1)(c1ccccc1)C1CN2CCC1CC2 (stereo unspecified)
Potency [1]: inactive | Potency [2]: inactive | Potency [3]: inactive

O=C/C=C/c1ccccc1
Potency [1]: inactive | Potency [2]: inactive | Potency [4]: inactive | Potency [3]: inactive | activation [5]: -1.3% (inactive) and 1.6% (inactive) | activation [6]: -1.46% (inactive) and -0.692% (inactive) | Potency [7]: inactive | Potency [8]: inactive | outcome [9]: inactive | activation [10]: 2.17% (inactive) and 1.64% (inactive) | max response [11]: 0.173% (inactive) and 5.71% (inactive) | Potency [12]: inactive

CCC1(c2ccccc2)C(=O)NC(=O)N(C(=O)c2ccccc2)C1=O (stereo unspecified)
Potency [1]: inactive | Potency [2]: inactive | Potency [3]: inactive

O=[N+]([O-])c1ccc(F)c([N+](=O)[O-])c1
Potency [1]: inactive | Potency [2]: inactive | Potency [4]: inactive | Potency [13]: 42.2 µM (active) | activation [6]: -0.0445% (inactive) | activation [10]: 0.408% (inactive) | max response [11]: -10.2% (inactive) | Potency [12]: 33.5 µM (active)

C/C(=C\c1csc(C)n1)[C@@H]1C[C@@H]2O[C@]2(C)CCC[C@H](C)[C@H](O)[C@@H](C)C(=O)C(C)(C)[C@@H](O)CC(=O)O1
Potency [1]: inactive | Potency [4]: 57.3 nM (active)

CCC(=O)O[C@@](Cc1ccccc1)(c1ccccc1)[C@@H](C)CN(C)C
Potency [1]: inactive | Potency [2]: inactive | Potency [3]: inactive

ClC=C(Cl)Cl
Potency [1]: inactive | Potency [2]: inactive | Potency [4]: inactive | Potency [13]: inactive | activation [5]: -0.563% (inactive) and 7.22% (inactive) | activation [6]: -0.987% (inactive) and 0.875% (inactive) | Potency [7]: inactive | Potency [8]: inactive | outcome [9]: inactive | activation [10]: 3.37% (inactive) and -2.62% (inactive) | max response [11]: -8.59% (inactive) and -1.74% (inactive) | Potency [12]: inactive

C[C@@H](Cc1ccccc1)NCCC(c1ccccc1)c1ccccc1
Potency [1]: inactive | Potency [4]: inactive | Potency [3]: inactive

COc1ccc(OC)c(C(O)C(C)N)c1 (stereo unspecified)
Potency [1]: inactive | Potency [2]: inactive | Potency [4]: inactive | Potency [14]: inactive | Potency [15]: inactive | outcome [16]: inactive | Potency [17]: inactive

C[C@H]1CCC[C@H](O)CCCCCc2cc(O)cc(O)c2C(=O)O1
Potency [1]: inactive | Potency [2]: inactive | Potency [3]: inactive | activation [5]: -0.975% (inactive) | activation [6]: -0.26% (inactive) | Potency [7]: 33.5 µM (active) | Potency [8]: 37.6 µM (active) | outcome [9]: inactive | activation [10]: -1.64% (inactive) | max response [11]: -2.71% (inactive) | Potency [12]: 42.2 µM (active)

O=CC=O
Potency [1]: inactive | Potency [2]: inactive | Potency [4]: inactive | Potency [3]: inactive | Potency [7]: inactive | Potency [8]: inactive | outcome [9]: inactive | activation [10]: -1.42% (inactive) | max response [11]: -5.03% (inactive) | Potency [12]: inactive

CC(C)CCON=O
Potency [1]: inactive | Potency [2]: inactive | Potency [4]: inactive | Potency [3]: inactive | activation [5]: -3.9% (inactive) | Potency [7]: inactive | Potency [8]: inactive | outcome [9]: inactive | Potency [18]: inactive | activation [10]: -0.695% (inactive) | max response [11]: -0.247% (inactive) | Potency [12]: inactive

CC(C)(C)c1cc(O)ccc1O
Potency [1]: inactive | Potency [2]: inactive | Potency [4]: 7.21 µM (active) and 28.7 µM (active) | Potency [3]: inactive | activation [5]: -3.68% (inactive) and -3.53% (inactive) and -5.7% (inactive) | activation [6]: -2.1% (inactive) and -2.15% (inactive) and -3.27% (inactive) | Potency [7]: inactive | Potency [8]: inactive | outcome [9]: inactive | Potency [18]: inactive and 66.8 µM (active) | activation [10]: 12.6% (inactive) and 10.4% (inactive) | max response [11]: -2.46% (inactive) and -4.08% (inactive) and -1.53% (inactive) | Potency [12]: 16.8 µM (active) and 29.8 µM (active)

COc1ccc2c3c1O[C@H]1C(=O)CC[C@H]4[C@@H](C2)N(C)CC[C@]314
Potency [1]: inactive | Potency [2]: inactive | Potency [3]: inactive

COCC(C)N(C(=O)CCl)c1c(C)csc1C (stereo unspecified)
Potency [1]: inactive | Potency [2]: inactive | Potency [4]: inactive | Potency [13]: 15.4 µM (active) | activation [5]: -0.528% (inactive) | activation [6]: -2.83% (inactive) | activation [10]: -1.87% (inactive) | max response [11]: -3.83% (inactive)

CCC(C)(S(=O)(=O)CC)S(=O)(=O)CC
Potency [1]: inactive | Potency [4]: inactive | Potency [3]: inactive

CCOC(=O)c1ccccc1C(=O)OCC
Potency [1]: inactive | Potency [2]: inactive | Potency [4]: inactive | Potency [13]: inactive | activation [5]: 4.4% (inactive) and -0.806% (inactive) and -0.919% (inactive) | activation [6]: 1.25% (inactive) and 1.36% (inactive) and -0.459% (inactive) | outcome [9]: inactive | Potency [18]: inactive | max response [11]: 0.572% (inactive) and -3.94% (inactive) and -0.67% (inactive) | Potency [12]: inactive

Clc1ccccc1Cl
Potency [1]: inactive | Potency [2]: inactive | Potency [4]: inactive | Potency [3]: inactive | activation [6]: -0.0325% (inactive) | Potency [7]: inactive | Potency [8]: inactive | outcome [9]: inactive | activation [10]: -0.403% (inactive) | max response [11]: -2.32% (inactive) | Potency [12]: inactive

N=C(N)c1ccc(CS(=O)(=O)F)cc1
Potency [14]: inactive | Potency [15]: inactive | outcome [16]: inactive | Potency [17]: inactive | Potency [19]: inactive

C[N+](C)(C)CCOC(=O)CBr
Potency [14]: inactive | Potency [15]: inactive | outcome [16]: inactive | Potency [17]: inactive | Potency [19]: inactive

O=C(CS(=O)C(c1ccccc1)c1ccccc1)NO (stereo unspecified)
Potency [1]: inactive | Potency [3]: inactive

CCCN1CCc2cc(O)cc3c2[C@H]1Cc1ccc(O)c(O)c1-3
Potency [14]: 1.41 µM (active) | Potency [15]: inactive | outcome [16]: inactive | Potency [17]: inactive | Potency [19]: 0.0651 µM (active)

Cc1cc([C@@H]2CCCN2C)on1
Potency [14]: inactive | Potency [15]: inactive | outcome [16]: inactive | Potency [17]: inactive | Potency [19]: inactive

Clc1ccc(N2CC3CCC(C2)N3)nn1
Potency [14]: inactive | Potency [15]: inactive | outcome [16]: inactive | Potency [17]: inactive | Potency [19]: inactive
